What all share (assay): yeast three-hybrid, YBZ-1, SC-Leu-His + 0.5 mM 3-AT, 4 days
Common to all, as to conditions: tags: N-Gal4 AD-HA kept; label: inside an RPR1-promoter hybrid RNA with tandem MS2 sites; ssRNA

The target in one assay is PUM1 PUF domain R5-RFE (Homo sapiens, UniProt Q14671 828-1176, C1007R;R1008F;Q1011E). The method in brief:
(§1)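 Matching RNA elements and Pumilio-1 PUF domain libraries, randomized at the three base-contacting residues of every repeat, were co-expressed from a centromeric plasmid in strain YBZ-1 (LexA–MS2 coat fusion, HIS3 reporter). The repeat regions were PCR-amplified and Illumina-sequenced from cells grown four days on SC-Leu (input) or SC-Leu-His + 0.5 mM 3-AT (selection). The interaction score is the log change in variant frequency from input to selection. It is computed in log2, with a pseudocount of 1 for absent variants.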

For another assay, the target named is PUM1 PUF domain R5-KRI (Homo sapiens, UniProt Q14671 828-1176, C1007K;Q1011I). The procedure, abridged:
as §1

For a further assay, the target named is PUM1 PUF domain R5-RVM (Homo sapiens, UniProt Q14671 828-1176, C1007R;R1008V;Q1011M). The method in brief:
as §1

The next assay addresses PUM1 PUF domain R4-EYL (Homo sapiens, UniProt Q14671 828-1176, N971E;H972Y;Q975L). The method in brief: as §1
The target of a further assay is PUM1 PUF domain R4-SRT (Homo sapiens, UniProt Q14671 828-1176, N971S;H972R;Q975T). The procedure, abridged:
as §1

The next assay deals with PUM1 PUF domain R2-RKS (Homo sapiens, UniProt Q14671 828-1176, N899R;Y900K;Q903S). The method in brief: as §1
Another assay has as its target PUM1 PUF domain R5-DHN (Homo sapiens, UniProt Q14671 828-1176, C1007D;R1008H;Q1011N). The method in brief: as §1
Another assay deals with PUM1 PUF domain R7-VRR (Homo sapiens, UniProt Q14671 828-1176, S1079V;N1080R;E1083R). The method in brief: as §1
The target in the next assay is PUM1 PUF domain R2-CWP (Homo sapiens, UniProt Q14671 828-1176, N899C;Y900W;Q903P). The procedure, abridged: as §1
A further assay has as its target PUM1 PUF domain R8-RHR (Homo sapiens, UniProt Q14671 828-1176, N1122R;Y1123H;Q1126R). The method in brief:
as §1

The target in the next assay is PUM1 PUF domain R8-RMR (Homo sapiens, UniProt Q14671 828-1176, N1122R;Y1123M;Q1126R). The procedure, abridged: as §1
For a further assay, the target named is PUM1 PUF domain R8-RHA (Homo sapiens, UniProt Q14671 828-1176, N1122R;Y1123H;Q1126A). The method in brief: as §1

Sequence of PUM1 PUF domain R4-EYL (Q14671 828-1176 N971E/H972Y/Q975L): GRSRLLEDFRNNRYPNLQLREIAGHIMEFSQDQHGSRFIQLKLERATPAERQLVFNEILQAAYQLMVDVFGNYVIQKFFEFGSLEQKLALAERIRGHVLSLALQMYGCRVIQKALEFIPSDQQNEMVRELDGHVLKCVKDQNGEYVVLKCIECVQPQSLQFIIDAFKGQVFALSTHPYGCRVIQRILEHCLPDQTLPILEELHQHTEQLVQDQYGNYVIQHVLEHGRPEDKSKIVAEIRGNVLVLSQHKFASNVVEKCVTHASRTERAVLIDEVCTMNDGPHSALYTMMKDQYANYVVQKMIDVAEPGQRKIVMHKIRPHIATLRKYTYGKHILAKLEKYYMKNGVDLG
Sequence of PUM1 PUF domain R2-CWP (Q14671 828-1176 N899C/Y900W/Q903P): as the sequence (Q14671 828-1176 N971E/H972Y/Q975L) above, with N72C, Y73W, Q76P, E144N, Y145H, L148Q counted along it
Sequence of PUM1 PUF domain R4-SRT (Q14671 828-1176 N971S/H972R/Q975T): as the sequence (Q14671 828-1176 N971E/H972Y/Q975L) above, with E144S, Y145R, L148T counted along it
Sequence of PUM1 PUF domain R2-RKS (Q14671 828-1176 N899R/Y900K/Q903S): as the sequence (Q14671 828-1176 N971E/H972Y/Q975L) above, with N72R, Y73K, Q76S, E144N, Y145H, L148Q counted along it

Turning to “GGCUAGAACUAGUGGAUCCCCCGGCGCCCGGCGGCUCGAGCCCGGGUAAGUGUCAAUAGUCUGCAUGCCGCCGGGCGCCAUGCCUGCAGGUCGACUCUAGAAAACAUG”, the figures for the binding signal with PUM1 PUF domain R5-RFE, in the assay with PUM1 PUF domain R5-KRI and with PUM1 PUF domain R5-RVM were 4.53 log2 enrichment (interaction score), 4.51 log2 enrichment (interaction score) and 2.54 log2 enrichment (interaction score), respectively.

Consider “GGCUAGAACUAGUGGAUCCCCCGGCGCCCGGCGGCUCGAGCCCGGGUAAGUGUAUAUAGUCUGCAUGCCGCCGGGCGCCAUGCCUGCAGGUCGACUCUAGAAAACAUG”, for which the binding signal with PUM1 PUF domain R4-EYL is 3.34 log2 enrichment (interaction score); in the assay with PUM1 PUF domain R4-SRT, 2.14 log2 enrichment (interaction score).

On to “GGCUAGAACUAGUGGAUCCCCCGGCGCCCGGCGGCUCGAGCCCGGGUAAGUGUAAAGAGUCUGCAUGCCGCCGGGCGCCAUGCCUGCAGGUCGACUCUAGAAAACAUG”, for which, in the assay with PUM1 PUF domain R2-RKS, the binding signal is 4.33 log2 enrichment (interaction score).

As for “GGCUAGAACUAGUGGAUCCCCCGGCGCCCGGCGGCUCGAGCCCGGGUAAGUGUUAAUAGUCUGCAUGCCGCCGGGCGCCAUGCCUGCAGGUCGACUCUAGAAAACAUG”, the binding signal in the assay with PUM1 PUF domain R5-DHN is 2.22 log2 enrichment (interaction score).

As to “GGCUAGAACUAGUGGAUCCCCCGGCGCCCGGCGGCUCGAGCCCGGGUAAGUUUAAAUAGUCUGCAUGCCGCCGGGCGCCAUGCCUGCAGGUCGACUCUAGAAAACAUG”, the binding signal with PUM1 PUF domain R7-VRR is 2.18 log2 enrichment (interaction score).

As for “GGCUAGAACUAGUGGAUCCCCCGGCGCCCGGCGGCUCGAGCCCGGGUAAGUGUAAAAAGUCUGCAUGCCGCCGGGCGCCAUGCCUGCAGGUCGACUCUAGAAAACAUG”, in the assay with PUM1 PUF domain R2-CWP, the binding signal was 6.72 log2 enrichment (interaction score).

For “GGCUAGAACUAGUGGAUCCCCCGGCGCCCGGCGGCUCGAGCCCGGGUAAGUGUGAAUAGUCUGCAUGCCGCCGGGCGCCAUGCCUGCAGGUCGACUCUAGAAAACAUG”, in the assay with PUM1 PUF domain R5-DHN, the binding signal was 2.35 log2 enrichment (interaction score).

With “GGCUAGAACUAGUGGAUCCCCCGGCGCCCGGCGGCUCGAGCCCGGGUAAGCGUAAAUAGUCUGCAUGCCGCCGGGCGCCAUGCCUGCAGGUCGACUCUAGAAAACAUG”, the binding signal with PUM1 PUF domain R8-RHR is 6.54 log2 enrichment (interaction score); in the assay with PUM1 PUF domain R8-RMR it was 3.05 log2 enrichment (interaction score); in the assay with PUM1 PUF domain R8-RHA it was 4.75 log2 enrichment (interaction score).

(Values after publication PMC8384837, “Expanding the binding specificity for RNA recognition by a PUF domain”.)
